KDM5B inhibitor: blocks human KDM5B histone demethylase activity; Q9UGL1; KDM5B demethylase, FDH-coupled NADH fluorescence (FDH is formaldehyde dehydrogenase); Potency, µM (highest dose often 57.7 µM), hits mostly inhibitors; 2.6% of 220,000 active; AID 1347165; active = well fitted inhibition curve with a large enough effect; also: 0% is about no effect; nearly all actives have a fitted effect of over 70% in size
Target sequence (Q9UGL1 whole entry, looked up): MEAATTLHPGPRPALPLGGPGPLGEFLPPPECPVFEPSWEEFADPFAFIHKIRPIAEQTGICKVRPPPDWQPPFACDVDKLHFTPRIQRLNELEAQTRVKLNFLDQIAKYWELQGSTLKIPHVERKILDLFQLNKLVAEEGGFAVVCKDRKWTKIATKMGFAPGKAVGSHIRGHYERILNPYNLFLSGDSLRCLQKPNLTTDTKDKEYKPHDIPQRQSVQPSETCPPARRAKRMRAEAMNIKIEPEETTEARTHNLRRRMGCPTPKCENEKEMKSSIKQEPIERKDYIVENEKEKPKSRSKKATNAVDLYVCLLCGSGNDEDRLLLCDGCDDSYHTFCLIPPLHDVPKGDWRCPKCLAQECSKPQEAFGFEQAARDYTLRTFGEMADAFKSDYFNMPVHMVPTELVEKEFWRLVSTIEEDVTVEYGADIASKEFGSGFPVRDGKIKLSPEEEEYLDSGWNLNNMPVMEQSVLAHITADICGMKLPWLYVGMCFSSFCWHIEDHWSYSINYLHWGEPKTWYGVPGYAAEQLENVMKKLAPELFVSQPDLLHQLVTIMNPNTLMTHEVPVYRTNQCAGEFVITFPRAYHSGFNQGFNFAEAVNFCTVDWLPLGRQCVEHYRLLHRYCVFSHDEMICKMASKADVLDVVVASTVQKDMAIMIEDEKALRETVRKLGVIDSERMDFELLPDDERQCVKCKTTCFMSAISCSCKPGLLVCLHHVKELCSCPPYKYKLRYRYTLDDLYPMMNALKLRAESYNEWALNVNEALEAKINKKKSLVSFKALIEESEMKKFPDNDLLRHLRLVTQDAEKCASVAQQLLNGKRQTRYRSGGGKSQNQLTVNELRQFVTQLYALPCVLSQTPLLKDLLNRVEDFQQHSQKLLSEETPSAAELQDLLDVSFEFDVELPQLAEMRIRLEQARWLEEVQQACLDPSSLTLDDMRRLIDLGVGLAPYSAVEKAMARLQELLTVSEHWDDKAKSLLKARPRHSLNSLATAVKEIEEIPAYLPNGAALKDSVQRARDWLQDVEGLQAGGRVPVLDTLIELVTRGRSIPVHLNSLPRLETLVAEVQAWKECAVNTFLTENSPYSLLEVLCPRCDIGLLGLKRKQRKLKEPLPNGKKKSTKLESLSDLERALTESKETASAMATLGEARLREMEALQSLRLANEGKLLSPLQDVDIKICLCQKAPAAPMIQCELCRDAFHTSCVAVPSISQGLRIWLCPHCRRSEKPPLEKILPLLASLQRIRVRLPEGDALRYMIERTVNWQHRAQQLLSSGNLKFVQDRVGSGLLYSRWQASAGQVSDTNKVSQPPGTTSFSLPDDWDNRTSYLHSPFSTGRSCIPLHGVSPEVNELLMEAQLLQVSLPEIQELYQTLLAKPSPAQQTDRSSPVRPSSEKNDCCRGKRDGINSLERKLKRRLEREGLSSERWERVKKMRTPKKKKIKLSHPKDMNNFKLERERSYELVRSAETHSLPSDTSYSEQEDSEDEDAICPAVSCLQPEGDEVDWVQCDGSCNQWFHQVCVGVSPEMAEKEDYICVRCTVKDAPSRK
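Compound dilutions met 200 nM (final) KDM5BΔAP for 10 min at room temperature before substrate addition. The substrate mix held 12.5 µM H3K4me3 with cofactors 25 µM α-ketoglutarate and 50 µM Fe²⁺. NADH signal gain over 30 min defined activity.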
Numbers without * were called inactive; i = inactive. The full list was thinned out, with hits kept by preference. Potency is read from the fitted curve at half-maximal effect.

SMILES	KDM5B inhibitor
Cc1ccc(NC(=O)c2cc3n(n2)CC(c2ccc4c(c2)OCO4)OC3)cc1 (stereo unspecified)	32µM*
C=CCNC(=S)NNC(=O)c1ccc(CSc2nc(C)cc(C)n2)cc1	i
O=C(CCCc1nc2ccccc2o1)NCc1ccc(F)cc1	i
Cc1ccccc1CCC1CCCN(C(=O)c2cccc(O)c2C)C1 (stereo unspecified)	i
CCOC(=O)N1CCN([C@H]2CS(=O)(=O)C[C@@H]2S(=O)(=O)c2ccc(C)cc2)CC1	i
CC1(C)NC(=O)N(Cc2ncc(-c3cccc(Cl)c3)o2)C1=O	i
COc1ccc(/C=C/c2ccc3c(c2)C(=O)N2CC[C@H](NC(=O)COCC(=O)O)[C@H]2C(=O)N3)cc1	22µM*
CCOc1cc2nc(-c3ccc(OC)c(OC)c3)nc(N3CCC(C)CC3)c2cc1OC	i
Cc1ccc(Cl)cc1NC(=O)C1CC(=O)N(C2CCCCC2)C1 (stereo unspecified)	i
Cc1ccc(-c2nnc([C@H]3CCN(C4CCC4)C3)o2)cc1	32µM*
COc1ccc(/C=C/C(=O)O)cc1Br	i
O=C(Cc1c[nH]c2ccccc12)Nc1nc2ccccc2s1	i
O=C(CSc1nc(-c2ccccc2)cc(C(F)(F)F)n1)NC1CCCCC1	i
Cc1ccc2nc(-c3cccnc3)cc(C(=O)NCCc3ccc(F)cc3)c2c1	i
Cc1ccc(CC2C(=O)N(C)c3ccc(Br)cc32)cc1 (stereo unspecified)	i
CCNC(=O)N1CC(Oc2ccccc2-c2nc(-c3cnccn3)no2)C1	i
Cc1ccc(C(C)NC(=O)C2CCCO2)cc1 (stereo unspecified)	i
Cc1csc(NC(=O)c2[nH]c3c(c2C)C(=O)CC(C)(C)C3)n1	i
COC(=O)c1c(C)[nH]c(C(=O)COc2ccc3c(-c4ccccc4)cc(=O)oc3c2)c1C	i
O=C1COc2ccc(-c3cn[nH]c3)nc2CN1Cc1ccccc1	i
Cn1cc(CN2CCCC23CCN(c2ccc(C(F)(F)F)cn2)CC3)cc1C#N	28µM*
COc1ccc(-c2cc(N3CCC(NC(=O)c4ccccc4Cl)CC3)n[nH]2)cc1	i
Cc1nnc(-c2cc(-c3cccc(OC(F)(F)F)c3)ccn2)n1CCN1CCOCC1	i
O=C(NCc1ccc(Cl)cc1)c1noc(-c2ccc(F)cc2)n1	i
Cc1ccc(S(=O)(=O)N2CCCN(C)c3ccccc32)c(C)c1	i
SMILES	KDM5B inhibitor
NC(=O)COc1ccc(C(=O)N[C@@H]2CN(Cc3ccccn3)CCC[C@H]2O)cc1	32µM*
CCCN1CCC(NC(=O)c2csc(C)c2CC)CC1	i
O=C(NCc1cccs1)c1ccc2c(c1)OCCCO2	i
CN1C(=O)c2cccn2CC1CNC(=O)NCCc1ccccc1 (stereo unspecified)	i
Cc1cc(C(=O)NC2CCCCC2)c2cccc(C)c2n1	i
N#Cc1ccc(CNC(=O)[C@@H]2Cc3nc[nH]c3CN2C(=O)NC2CCCCC2)cc1	i
COc1ccccc1CN1Cc2[nH]cnc2C[C@H]1c1nc(-c2cccc(C)c2)no1	i
CC(C)(CC(=O)O)CC(=O)N1Cc2[nH]cnc2C[C@H]1c1nc(-c2ccc3ccccc3c2)no1	i
N#Cc1ccccc1COC(=O)c1ccccc1C(=O)c1ccccc1	i
Cc1ccc(C(=O)N[C@@H]2CN(c3ccncn3)C[C@H]2CN(C)C)s1	i
Cc1cc2cc(-c3c(C)noc3C)nc(N(C)C)c2o1	i
Cc1cnc(-c2ccncc2)n1CCNC(=O)NCc1ccc(F)cc1	i
COC1CCN(C(=O)Cn2c3c(c(=O)n2Cc2ccccc2)CCN(Cc2ccccc2)C3)CC1	i
COCCCNc1nc2c([S+](=O)([O-])c3ccc(OC)cc3)nnn2c2ccccc12	32µM*
O=C(c1ccc2cccnc2c1O)N1CCCC(CCc2ccccc2F)C1 (stereo unspecified)	11µM*
c1csc(-c2nc3nccc(-c4ccncc4)n3n2)c1	28µM*
CSCc1noc(CNC(=O)c2ccc(-c3ccccc3Cl)o2)n1	32µM*
CCc1ccc(C(=O)NC2CCN(c3cc(-c4cccs4)[nH]n3)CC2)cc1	i
CNC(=O)c1cc2cc(-c3c(C)noc3C)nc(-c3cccc(OC)c3OC)c2o1	i
O=C(O)c1ccc(CC2CCN(C(=O)c3ccccc3Cl)C2)cc1 (stereo unspecified)	i
Cc1ccc(-c2c(NC(=O)CN3CCN(CCO)CC3)oc3ccccc3c2=O)cc1	i
Cc1ccc(-c2noc([C@@H]3C[C@@H](O)CN3Cc3ncc[nH]3)n2)cc1F	i
COCCN1CCCCC(CC(=O)Nc2cc(C)c(Cl)cc2OC)C1=O (stereo unspecified)	i
N#Cc1ccnc(Sc2ccc(Cl)cc2)c1	i
O=C(Nc1ccccc1C(=O)NCc1ccccc1)c1ccccn1	i
O=C(C[C@H]1NC(=O)c2ccccc2NC1=O)Nc1nc(-c2ccc3c(c2)OCO3)cs1	i
COc1ccccc1Oc1ccc(NC(=O)Cn2ncc3ccc(OC)c(OC)c3c2=O)cc1	i
CC(C)(C)C(=O)Nc1cccc(NC(=O)c2cc(F)c(Cl)cc2Cl)c1	i
COCCN1CCOc2nc(-c3cc(F)cc(OC)c3)ncc2C1=O	32µM*
c1ccc(N2CCN(C3CCCN(Cc4cn[nH]c4C4CCCCC4)C3)CC2)cc1 (stereo unspecified)	i

Source: PubChem (National Center for Advancing Translational Sciences (NCATS))
